These results are taken from PubChem BioAssay AID588458 (Sanford-Burnham Center for Chemical Genomics, 2011).

SMILES strings stand for the structures. Hit rate of the full screen: of about 360,000 compounds, about 3,000 (0.83%) were called active. Shown is part of a subset that was picked to be rich in actives. Values without a mark were called inactive. No stated cut-off is given here; in the data, active means inhibition above about 50%; inactive means the rest.

In the test the target is DNA (cytosine-5)-methyltransferase 1 (Homo sapiens) (UniProt P26358). In words: human DNMT1 methyltransferase inhibitors, primary screen, biochemical, molecular beacon, fluorescence, HinP1I cleavage, uHTS (AID 588458). As to conditions: at 10 µM, stronger effect = higher value.
Chain of DNA (cytosine-5)-methyltransferase 1 (Homo sapiens) (P26358 504-1616 limits assumed): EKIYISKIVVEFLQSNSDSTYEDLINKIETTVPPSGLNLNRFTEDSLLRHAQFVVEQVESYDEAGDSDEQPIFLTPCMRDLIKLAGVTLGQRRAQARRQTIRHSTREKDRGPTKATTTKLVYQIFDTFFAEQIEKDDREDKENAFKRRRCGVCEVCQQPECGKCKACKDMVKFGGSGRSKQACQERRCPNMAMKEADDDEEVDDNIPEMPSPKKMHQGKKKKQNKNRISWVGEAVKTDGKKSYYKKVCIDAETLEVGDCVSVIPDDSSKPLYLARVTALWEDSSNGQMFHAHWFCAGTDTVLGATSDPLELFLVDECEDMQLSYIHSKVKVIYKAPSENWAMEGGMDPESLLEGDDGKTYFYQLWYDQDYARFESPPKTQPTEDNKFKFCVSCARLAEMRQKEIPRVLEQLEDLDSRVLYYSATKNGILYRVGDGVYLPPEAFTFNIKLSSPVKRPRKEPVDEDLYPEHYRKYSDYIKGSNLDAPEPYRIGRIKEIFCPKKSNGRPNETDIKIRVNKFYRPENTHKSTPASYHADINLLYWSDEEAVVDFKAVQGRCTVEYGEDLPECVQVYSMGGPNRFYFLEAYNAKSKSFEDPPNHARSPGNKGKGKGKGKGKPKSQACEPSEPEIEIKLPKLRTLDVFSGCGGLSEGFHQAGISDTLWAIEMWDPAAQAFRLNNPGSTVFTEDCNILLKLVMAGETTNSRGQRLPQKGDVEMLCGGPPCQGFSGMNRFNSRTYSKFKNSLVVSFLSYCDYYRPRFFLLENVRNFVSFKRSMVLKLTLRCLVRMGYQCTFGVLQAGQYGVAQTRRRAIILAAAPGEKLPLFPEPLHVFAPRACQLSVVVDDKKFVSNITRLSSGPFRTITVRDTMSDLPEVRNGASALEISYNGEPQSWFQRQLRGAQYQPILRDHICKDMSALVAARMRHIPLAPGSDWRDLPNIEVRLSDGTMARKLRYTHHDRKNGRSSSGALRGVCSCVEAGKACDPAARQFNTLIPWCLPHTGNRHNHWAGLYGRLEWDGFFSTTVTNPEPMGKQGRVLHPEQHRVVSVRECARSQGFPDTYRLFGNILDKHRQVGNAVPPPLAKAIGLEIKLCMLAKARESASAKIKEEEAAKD
`S=C(NCCCc1ccccc1)Nc1ccc(Br)cc1`: the inhibition (reported as % activation of signal) was 6.06%.
As for `CCCCNC(=O)CCn1c(=O)c2ccccc2n(Cc2cc(C)ccc2C)c1=O`, the figure is 55.4% (active); as for `Cc1noc(C)c1CSCC(=O)N(CCC(C)C)c1c(N)n(Cc2ccccc2)c(=O)[nH]c1=O`, -0.4%; as for `NC(c1ccccc1)c1csc(NC(=O)Nc2cccc(C(F)(F)F)c2)n1` (stereo not given), -22.9%.
To `CC(C)Oc1ccc(CC(=O)NNC(=S)Nc2ccc(Br)cc2)cc1` belongs -8.54%; to `CC(C(=O)Nc1ccc(O)c(C(=O)O)c1)N1C(=O)/C(=C/c2cccs2)SC1=S` (stereo not given), -9.71%; to `Cc1ccc(NC(=O)c2cc(-c3ccc(C)o3)nc3ccccc23)nc1`, 76.5% (active).
Regarding `CC(C)(C)C(=O)N(Cc1ccccc1)c1ccccn1`, the inhibition (reported as % activation of signal) is -1.5%.
To `CC(C)C[C@H](NC(=O)C1CC(=O)N(c2ccc3c(c2)OCCO3)C1)C(=O)NC1CCCC1` (stereo not given in full) belongs -0.87%; to `c1coc(-c2nc3nc4ccccc4n3nc2-c2ccco2)c1`, 86.2% (active); to `CCC(=O)Nc1ccc(C(=O)NNC(=O)c2ccc(Cl)cc2)cc1`, -1.31%.
With `C=Cc1ccc(C(=O)N2CCCC(CCC(=O)N3CCN(c4ccccn4)CC3)C2)cc1` (stereo not given), the inhibition (reported as % activation of signal) was 80.1% (active).
As for `Cn1cc(C2OC(=O)c3ccccc32)c2ccccc21` (stereo not given), the inhibition (reported as % activation of signal) is 1.23%.
As for `Cc1cc(=O)oc2cc(OCC(=O)Nc3nnc(C4CC4)s3)ccc12`, the figure is -3.06%.
Turning to `CC(C)CCNC(=O)c1ccc2c(Cl)c3c(nc2c1)CCC3`, the inhibition (reported as % activation of signal) is -1.49%.
To `COc1ccc(S(=O)(=O)N2CCN(C(C)C(=O)Nc3ccc(C(C)C)cc3)CC2)cc1` (stereo not given) belongs 2.17%; to `O=C(COC(=O)/C=C/c1cn(-c2ccccc2)nc1-c1cccnc1)Nc1ccc(Cl)cc1Cl`, 56% (active); to `COc1ccc(NC(=O)Cn2c(-c3ccc(OC)cc3)cn(-c3ccc(C)cc3)c2=O)cc1`, -10.9%.
As for `CC(C)(C)n1nc(Cc2cccc3ccccc23)c(C#N)c1N`, the figure is 3.39%.
As for `CN(Cc1cc2cc(F)ccc2[nH]1)Cc1nc(-c2cnccn2)no1`, the inhibition (reported as % activation of signal) is 0.73%.
To `O/N=C1\CC2(Cc3nonc31)OCCO2` belongs 77.1% (active).
As for `COC(=O)C1=C(C)NC(=S)NC1c1ccc(OCC(=O)N2CC(C)OC(C)C2)c(OC)c1` (stereo not given), the figure is -3.49%; as for `CCCCN(C=O)c1c(CC)nc2c(OCCC3CCCCC3)cccn12`, -6.04%.
As for `Cc1ccc(NS(=O)(=O)c2c(C)[nH]c(C)c2C(=O)N2CCCCC2)c(C)c1`, the figure is 12.2%.
As for `O=C(CN1CCOCC1)N/N=C/c1ccc(-c2ccc(Br)cc2)o1`, the inhibition (reported as % activation of signal) is -2.15%.
To `CC(=O)N1CCc2cc(Br)cc(S(=O)(=O)CCC(=O)Nc3c(C)n(C)n(-c4ccccc4)c3=O)c21` belongs 0.99%.
To `CCc1c(C)nc2c(-c3ccccc3)c(C)nn2c1Nc1ccc(NC(C)=O)cc1` belongs -6.65%; to `CCOc1cccc(/C=N/N2C(=O)CSC2=S)c1O`, -12.4%; to `Nc1cccc(-c2cncc(N3CCN(Cc4ccccn4)CC3)n2)c1`, -1.68%.
For the compound `O=C(Nc1ccc(Cl)cc1)c1cccc(OC(=S)N2CCOCC2)c1`, the inhibition (reported as % activation of signal) was 0.14%.
To `Cc1n[nH]c(=O)nc1N/N=C/c1cccs1` belongs 3.53%; to `COCCNC(=O)CN(Cc1ccco1)C(=O)CCC(=O)Nc1nccs1`, 0.73%; to `Cc1ccc(NC(=O)c2cnc(SCC(=O)NCC3CCCO3)n(C)c2=O)cc1` (stereo not given), -0.68%.
As to `Cc1nnc(N/N=C/c2cccs2)[nH]c1=O`, the inhibition (reported as % activation of signal) was 56% (active).
As for `CC(Sc1cccc[n+]1[O-])C(=O)Nc1cccc(S(=O)(=O)N2CCOCC2)c1` (stereo not given), the figure is 1.02%.
On to `COc1ccc(NC(=O)CN(C)C(=O)c2ccc(COc3ccccc3)o2)cc1`, for which the inhibition (reported as % activation of signal) is 1.54%.
As for `CCCOc1ccc(Cc2c(Cl)nc(SC)nc2NC)cc1`, the figure is 5.36%; as for `O=C(CCSCCc1ccccn1)Nc1nccs1`, -3.62%; as for `COc1cc(C(=O)Nc2cc(C(F)(F)F)ccc2-n2cncn2)cc(OC)c1OC`, -2.48%.
To `O=C1CCCC(O)=C1C=NCCc1ccccc1` belongs 60.8% (active); to `CC(C)(C)NC(=O)CN(Cc1cccs1)C(=O)CNS(=O)(=O)c1ccccc1`, -3.38%.
As for `Cc1cccc(-c2cnc(C(O)c3cc(C)cc(C)c3)[nH]2)c1` (stereo not given), the figure is 4.05%.
Consider `CC(C)C1CC2=C(C(=O)OC(C)(C)O2)C(c2ccc(F)cc2)O1` (stereo not given), for which the inhibition (reported as % activation of signal) was 0.41%.
For `CCc1ccc(NC(=O)CS(=O)CC(=O)NCCCc2ccccc2)cc1` (stereo not given), the inhibition (reported as % activation of signal) is 58.9% (active).
As for `Cc1cc([N+](=O)[O-])ccc1NS(=O)(=O)c1ccccc1`, the figure is 3.46%.
